# HCV inh: inhibitors of hepatitis C virus infection. Huh7.5.1 HCVcc-Cre infection, luciferase reporter, 44 h. Potency, µM (doses to about 41.8 µM), without a hit: at the highest dose activity change, negative = inhibition, hits mostly inhibitors. hit rate 3.4% among 340,000; active = well fitted inhibition curve with a large enough effect; inconclusive = small, poorly fitted or top-dose-only effect, or another doubt; inactive = no such curve, though single readings can be large or run the other way; also: potency is read from the fitted curve at half-maximal effect; % is scaled to controls: 0 for no effect and ±100 for the full control effect
#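 HCVcc-Cre virus at an moi near 0.5 was added right after compound to cells cultured 4 h from seeding (1,000 cells/well). Luciferase activity was determined 44 h later, 15 min after substrate addition at RT.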
# HCMV antiviral: blocks human cytomegalovirus replication; HFF cells, HCMV-luciferase reporter, 72 h; stronger effect = lower value; activity change, negative = inhibition, % at 57.5 µM; hit rate 4.5% among 410,000; AID 1259415; in the data active = activity change below about -60%; inconclusive = no clear call, values can overlap the other calls; inactive = above about -39%; also: % is scaled to controls: 0 for no effect and ±100 for the full control effect
#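 Cell-based, HFFs, 1000 cells/well, 16 h 37C; cpds in DMSO + HCMV-luc, MOI 1 PFU/cell; 72 h 37C; OneGlo luminescence after 5 min RT; norm. to buffer vs Salinomycin 10uM.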
# LASV entry inh: Lassa virus entry inhibition; Lassa virus pseudotype entry inhibition, cell reporter; AID 540256; Potency, µM (titrated, usually from 37.9 µM), without a hit: at the highest dose activity change, negative = inhibition, usual class: inhibitors; hit rate 1.2% among 300,000; calls by dose curve; tested in HEK293 cells; also: potency is read from the fitted curve at half-maximal effect; % is scaled to controls: 0 for no effect and ±100 for the full control effect; nearly all actives have a fitted effect of over 50% in size
# MARV entry inh: inhibitors of Marburg virus binding or cell entry; Marburg virus pseudotyped entry inhibition, cell reporter; hit rate 1.8% among 300,000; AID 540276; Potency, µM (top dose mostly 37.8 µM), inactives show at the top dose activity change, negative = inhibition, usual class: inhibitors; calls by dose curve; tested in HEK293 cells; also: potency is read from the fitted curve at half-maximal effect; % is scaled to controls: 0 for no effect and ±100 for the full control effect
# FMDV antiviral: foot and mouth disease virus antiviral activity | FMDV antiviral cell-based qHTS | Potency, µM (titrated, usually from 57.9 µM), without a hit: top-dose activity change, negative = inhibition, usual class: inhibitors | hit rate 1.2% among 410,000 | AID 1159524; calls by dose curve; tested in HEK293T cells; also: read-out not given here; potency is read from the fitted curve at half-maximal effect; % is scaled to controls: 0 for no effect and ±100 for the full control effect; nearly all actives have a fitted effect of over 45% in size
# SARS PLpro yeast: inhibitors of SARS-CoV papain-like protease in yeast. S. cerevisiae expressing SARS-CoV PLpro, growth rescue. Potency, µM (doses to about 32.9 µM), inactives show at the top dose activity, positive = growth rescue, usual class: activators. hit rate 0.19% among 330,000. AID 485353; calls by dose curve; also: potency is read from the fitted curve at half-maximal effect; 0% is about no effect; nearly all actives have a fitted effect of over 55% in size
# Numbers without * were called inactive; u = inconclusive; x = no result shown; ! = a repeat was not active; [ ] = remark or other dose. Sampled rows, rich in hits. Any-hit rate of the full collection: about 8%.
SMILES,HCV inh,HCMV antiviral,LASV entry inh,MARV entry inh,FMDV antiviral,SARS PLpro yeast
CCCCCCN1C[C@@H](n2cc(COC(=O)c3ccccc3)nn2)[C@H](O)C[C@@H]1c1ccc(Cl)cc1,x,-101*,x,x,-28%,x
Cc1cccc(N2CCN(C(=O)c3nn(C)c4c3CS(=O)(=O)c3ccccc3-4)CC2C)c1 (stereo unspecified),u,-30,-5%[46.1 µM],x,u,-43%
CCC1CN(CCNC(=O)c2ccnc(Cl)c2)Cc2cc(OC)ccc2O1 (stereo unspecified),x,x,x,x,66%,x
CCC(CC)=NNC(=O)c1ccccc1OCc1ccc(F)cc1,u,u,u,0%,-21%,-8%
Cc1ccc(OCCCC(=O)Nc2ccc(Cl)c(S(=O)(=O)N3CCOCC3)c2)cc1,7.1µM*,-22,x,x,u,5%
CCN(CC)S(=O)(=O)c1ccc(NC(=O)CN(c2ccccc2)S(=O)(=O)N(C)C)cc1,x,-89*,u,-6%[46.1 µM],-23%,x
O=[N+]([O-])c1cc(CN2CCOCC2)c2cccnc2c1O,0%,x,-29%,-21%[46.1 µM],-7%,0%
COc1ccc(OC)c(-c2csc(NC(=O)Cc3ccc(F)cc3)n2)c1,u,10,u,u,15%,-8%
CSc1ccc(CCNC(=O)c2ccc(-n3c(C)cc4c3CCCC4)cc2)cc1,x,-98*,u,x,-19%,x
CCOC(=O)c1c(NC(=O)COc2ccc(OC)cc2)sc(C(=O)N(CC)CC)c1C,x,-33,-22%[46.1 µM],u,u,x
COc1ccccc1C(=O)NCCN=C1NS(=O)(=O)c2ccccc21,6%,-10,u,0%[46.1 µM],10%,1%
Cn1c2ccccc2c2cc(/C=N/NC(=O)c3ccc(N)cc3)ccc21,11µM*,1,u,u,-20%,0%
COc1ccc(C(CNC(=O)Cc2cc(OC)c(OC)c(OC)c2)N2CCCC2)cc1 (stereo unspecified),-2%,42,u,-7%,15%,-3%
CCCOc1c(OC)cccc1C1CC(=O)Nc2cc3c(cc21)OCO3 (stereo unspecified),11µM*,-19,7.1µM*,u,u,0%
CCOC(=O)N1CCN(C(=O)CSc2nnc(-c3cc(OC)ccc3OC)o2)CC1,10µM*!,11,-8%,u,u,-22%
O=C(N/N=C\c1ccccc1OCc1ccccc1)c1ccco1,3%,133,-15%,-13%,-9%,-25%
O=C(CN1C(=O)c2ccccc2S1(=O)=O)NC1CCCCCC1,15%,-75*,x,x,53%,-5%
CCCc1c(C)nc2ccccc2c1SCCC#N,u,-85*,3%,-11%,-28%,-14%
O=C(C[n+]1ccccc1)N1c2ccccc2Sc2ccccc21,u,-75*,x,-9%[46.1 µM],7%,0%
Cc1[nH][nH]c(=O)c1/C=N/N1CCOCC1,5%,-31,x,x,7%,2%
CC(C)[C@@H](OCc1ccccc1)[C@H](C)CON=C1[C@H]2CCn3c(=O)n(-c4ccccc4)c(=O)n3[C@@H]2[C@H](O)[C@@H]2O[C@H]12,x,x,x,25%[14.2 µM],x,x
C[C@H](CO)N1C[C@H](C)[C@@H](CN(C)Cc2ccc(Oc3ccccc3)cc2)Oc2c(NC(=O)C3CC3)cccc2C1=O,16µM*,-32,x,x,-14%,6%
Cn1cnnc1SCC(=O)N1N=C2/C(=C/c3ccco3)CCCC2C1c1ccco1 (stereo unspecified),-21%,-61*,-5%,-10%,0%,-1%
CCN(CC)S(=O)(=O)c1cccc(C(=O)OCC(=O)NC(C)c2ccccc2)c1 (stereo unspecified),2%,-22,-13%[46.1 µM],-1%,-14%,1%
O=C(Nc1cccc(S(=O)(=O)N2CCCCC2)c1)c1ccc(Cl)nc1,u,u,x,x,14µM*,7%
SMILES,HCV inh,HCMV antiviral,LASV entry inh,MARV entry inh,FMDV antiviral,SARS PLpro yeast
CCN1CCN(C(c2ccc(SC)cc2)c2c(O)cc(C)n(Cc3ccco3)c2=O)CC1 (stereo unspecified),x,5,-2%[46.1 µM],x,-16%,x
COc1ccc(Nc2nnc(SC(C(=O)Nc3ccc(OC)c(Cl)c3)c3ccccc3)s2)cc1 (stereo unspecified),u,u,-5%,u,15%,-13%
Cc1cccc(-c2cc3nc(C)cc(NCCCN(C)C)n3n2)c1,2.5µM*,91,u,u,10%,-6%
CCOC(=O)C1=C(NC(=S)NC(=O)c2ccccc2)c2ccccc2CC12CCCC2,u,-99*,2.6µM*,3.7µM*,u,-11%
CCOc1cc(/C=C/c2nc3cc(C)c(C)cc3s2)ccc1OCC(=O)N1CCOCC1,-6%,-21,-12%,-19%,-13%,12%
COc1ccc2c(c1)-c1nc(-n3ncc(C(=O)N(C)C(C)c4ccon4)c3C3CC3)ncc1CC2 (stereo unspecified),x,x,x,x,-75%,x
Cc1ccc(S(=O)(=O)N2CCCCC2)cc1NC(=O)c1cnccn1,-10%,8,-3%,2%,-7%,-5%
COc1cccc(O)c1CN1CCC2(CC1)c1ccccc1[C@@H](NC(=O)c1ccsc1)[C@@H]2OC,x,x,x,x,-7%,x
O=C1c2cccc3cc([N+](=O)[O-])cc(c23)C(=O)N1CC1CCCO1 (stereo unspecified),u,-63*,-4%,-2%,-21%,-2%
Cc1ccc(NC(=O)C(OC(=O)c2cc(C)oc2C)c2ccccc2)cc1 (stereo unspecified),-6%,-61*,-6%,u,16%,-24%
CSc1nsc(SCC(=O)Nc2ccc(C(N)=O)cc2)n1,-9%,118,u,2%,20%,3%
CC(=O)Nc1ccc(S(=O)(=O)c2ccnc3cc(Cl)ccc23)cc1,x,-83*,x,x,32µM*,x
Cc1nn2c(=O)cc(COC(=O)c3ccc(NC(=O)c4cccs4)cc3)nc2s1,x,-100*,13%[46.1 µM],x,14µM*,x
CC(=O)Oc1ccccc1/C=C/c1nc2ccccc2c(=O)o1,7%,-10,2µM*,u,u,-3%
Cc1ccc(C(=O)Nc2ccc(CC(=O)O)cc2)o1,12%,-29,-5%,-11%,-11%,1%
O=C(CCl)Nc1ccc(N=Nc2ccccc2)cc1,-27%,34,u,u,-12%,-74%
Cc1ccc2[nH]c3c(c2c1)CCc1cn[nH]c1-3,14µM*,17,u,2%,43%,-30%
COc1ccccc1-c1cc(C(=O)Nc2cc(OC)c(OC)c(OC)c2)no1,x,-29,u,u,0%,x
COc1ccc2c(c1)N(C)/C(=C/c1cccc[n+]1C)S2,3.5µM*,-99*,x,-2%,u,-4%
O=C1NC(=S)SC1=Cc1ccccc1Cl,9%,23,25%[46.1 µM],u,-14%,x
COc1ccc(-n2c(C)cc(C3=NNC(=NC4CC4)SC3)c2C)cc1,u,-71*,u,u,-37%,-2%
O=[N+]([O-])c1ccc(CSc2nc3ncc(Br)cc3[nH]2)cc1,-2%,-62*,x,x,16%,1%
CN(CC(=O)Nc1ccccc1Cl)C(=O)c1cccc(S(=O)(=O)N2CCN(Cc3ccccc3)CC2)c1,u,-80*,u,u,u,9%
CN(CCO)C(=O)c1cn(C2CCN(Cc3c(F)cccc3Cl)CC2)nn1,x,x,x,x,-11%,x
COc1cc(/C=C/C(=O)O)ccc1O,20%,x,x,x,-6%,x

# Screening data: PubChem, National Center for Advancing Translational Sciences (NCATS)
